# Source: the supplement of paper PMC8728848
# The sample as a whole holds a higher share of the strongest signals than the screen did.
# How the values were obtained:
# Assay in all cases: glycan array binding signal (z-score within array); higher = stronger binding
# Conditions in all cases: glycan notation: IUPAC condensed, linker removed
# Gal6S(b1-4)Glc6S = target: Gal6S(b1-4)Glc6S
# Procedure, shortened: (§1)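 The Consortium for Functional Glycomics database supplied 3228 glycan arrays, of which those lacking an available protein sequence were dropped. The binding signal, a within-array Z-score, was averaged across arrays of the same protein sequence and across linkers. Negative scores can be read as non-binding.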
# Gal6S(b1-4)GlcNAc = target: Gal6S(b1-4)GlcNAc
# Procedure, shortened: as §1
# GalNAc(a1-3)Gal = target: GalNAc(a1-3)Gal
# Procedure, shortened: as §1
# GalNAc(a1-3)GalNAc = target: GalNAc(a1-3)GalNAc
# Procedure, shortened: as §1
# GalNAc(b1-3)GalNAc = target: GalNAc(b1-3)GalNAc
# Procedure, shortened: as §1
# GalNAc(b1-4)Gal(b1-4)Glc = target: GalNAc(b1-4)Gal(b1-4)Glc
# Procedure, shortened: as §1
# Glc(b1-4)Glc = target: Glc(b1-4)Glc
# Procedure, shortened: as §1
# [1] = target: GlcNAc(a1-4)Gal(b1-4)GlcNAc
# Procedure, shortened: as §1
# [2] = target: GlcNAc(a1-4)Gal(b1-4)GlcNAc(b1-3)Gal(b1-4)GlcNAc(b1-3)Gal(b1-4)GlcNAc
# Procedure, shortened: as §1
# [3] = target: GlcNAc(a1-4)Gal(b1-4)GlcNAc(b1-3)Gal(b1-4)[Fuc(a1-3)]GlcNAc(b1-3)Gal(b1-4)[Fuc(a1-3)]GlcNAc
# Procedure, shortened: as §1
# [4] = target: GlcNAc(b1-3)Gal(b1-4)GlcNAc(b1-2)Man(a1-3)[GlcNAc(b1-3)Gal(b1-4)GlcNAc(b1-2)Man(a1-6)]Man(b1-4)GlcNAc(b1-4)[Fuc(a1-6)]GlcNAc
# Procedure, shortened: as §1
# [5] = target: GlcNAc(b1-4)GlcNAc(b1-4)GlcNAc
# Procedure, shortened: as §1
# [6] = target: GlcNAc(b1-4)[GlcNAc(b1-6)]GalNAc
# Procedure, shortened: as §1
# Kdn(a2-6)Gal(b1-4)GlcNAc = target: Kdn(a2-6)Gal(b1-4)GlcNAc
# Procedure, shortened: as §1
# [7] = target: Man(a1-2)Man(a1-3)[Man(a1-2)Man(a1-6)]Man
# Procedure, shortened: as §1
# [8] = target: Neu5Ac(a2-3)Gal(b1-3)GalNAc
# Procedure, shortened: as §1
# [9] = target: Neu5Ac(a2-3)Gal(b1-3)GalNAc(b1-4)[Neu5Ac(a2-8)Neu5Ac(a2-3)]Gal(b1-4)Glc
# Procedure, shortened: as §1
# [10] = target: Neu5Ac(a2-3)Gal(b1-3)GlcNAc(b1-3)GalNAc
# Procedure, shortened: as §1
# [11] = target: Neu5Ac(a2-3)Gal(b1-3)[Fuc(a1-4)]GlcNAc(b1-3)Gal(b1-3)[Fuc(a1-4)]GlcNAc
# Procedure, shortened: as §1
# [12] = target: Neu5Ac(a2-3)Gal(b1-4)[Fuc(a1-3)]GlcNAc(b1-2)Man
# Procedure, shortened: as §1
# [13] = target: Neu5Ac(a2-3)Gal6S(b1-4)GlcNAc
# Procedure, shortened: as §1
# Neu5Ac(a2-6)Gal(b1-4)Glc = target: Neu5Ac(a2-6)Gal(b1-4)Glc
# Procedure, shortened: as §1
# [14] = target: Neu5Ac(a2-6)Gal(b1-4)GlcNAc(b1-2)Man(a1-3)[Neu5Ac(a2-6)Gal(b1-4)GlcNAc(b1-2)Man(a1-6)]Man(b1-4)GlcNAc(b1-4)GlcNAc
# Procedure, shortened: as §1
# [15] = target: Neu5Ac(a2-6)Gal(b1-4)GlcNAc(b1-2)[Neu5Ac(a2-6)Gal(b1-4)GlcNAc(b1-4)]Man(a1-3)[GlcNAc(b1-4)][Neu5Ac(a2-6)Gal(b1-4)GlcNAc(b1-4)Man(a1-6)]Man(b1-4)GlcNAc(b1-4)GlcNAc
# Procedure, shortened: as §1
# [16] = target: Neu5Ac(a2-6)Gal(b1-4)GlcNAc(b1-3)Gal(b1-3)GlcNAc
# Procedure, shortened: as §1
# [17] = target: Neu5Ac(a2-6)Gal(b1-4)GlcNAc(b1-3)Gal(b1-4)GlcNAc(b1-3)Gal(b1-4)GlcNAc(b1-2)Man(a1-3)[Neu5Ac(a2-6)Gal(b1-4)GlcNAc(b1-3)Gal(b1-4)GlcNAc(b1-3)Gal(b1-4)GlcNAc(b1-2)Man(a1-6)]GalNAc
# Procedure, shortened: as §1
# [18] = target: Neu5Ac(a2-6)Gal(b1-4)GlcNAc(b1-3)Gal(b1-4)GlcNAc(b1-6)[Gal(b1-3)]GalNAc
# Procedure, shortened: as §1
# [19] = target: Neu5Ac(a2-8)Neu5Ac(a2-3)Gal(b1-3)GalNAc(b1-4)[Neu5Ac(a2-8)Neu5Ac(a2-3)]Gal(b1-4)Glc
# Procedure, shortened: as §1
# [20] = target: Neu5Ac(a2-8)Neu5Ac(a2-8)Neu5Ac(a2-8)Neu5Ac(a2-3)[GalNAc(b1-4)]Gal(b1-4)Glc
# Procedure, shortened: as §1
# [21] = target: Neu5Gc(a2-3)Gal(b1-4)[Fuc(a1-3)]GlcNAc
# Procedure, shortened: as §1
# [22] = target: Neu5Gc(a2-6)Gal(b1-4)GlcNAc
# Procedure, shortened: as §1
binder,measurement,setting,value
"Gal 10 (Homo sapiens), Q05315 (protein) MSLLPVPYTEAASLSTGSTVTIKGRPLVCFLNEPYLQVDFHTEMKEESDIVFHFQVCFGRRVVMNSREYGAWKQQVESKNMPFQDGQEFELSISVLPDKYQVMVNGQSSYTFDHRIKPEAVKMVQVWRDISLTKFNVSYLKR",glycan array binding signal (z-score),Gal6S(b1-4)Glc6S,-0.014
same,glycan array binding signal (z-score),Gal6S(b1-4)GlcNAc,-0.568
same,glycan array binding signal (z-score),GalNAc(a1-3)Gal,-0.104
same,glycan array binding signal (z-score),GalNAc(a1-3)GalNAc,-0.834
same,glycan array binding signal (z-score),GalNAc(b1-3)GalNAc,-0.693
same,glycan array binding signal (z-score),GalNAc(b1-4)Gal(b1-4)Glc,2.27
same,glycan array binding signal (z-score),Glc(b1-4)Glc,-0.17
same,glycan array binding signal (z-score),[1],-0.744
same,glycan array binding signal (z-score),[2],0.459
same,glycan array binding signal (z-score),[3],3.48
same,glycan array binding signal (z-score),[4],-0.014
same,glycan array binding signal (z-score),[5],-0.449
same,glycan array binding signal (z-score),[6],-0.956
same,glycan array binding signal (z-score),Kdn(a2-6)Gal(b1-4)GlcNAc,0.098
same,glycan array binding signal (z-score),[7],-0.68
same,glycan array binding signal (z-score),[8],-0.079
same,glycan array binding signal (z-score),[9],0.255
same,glycan array binding signal (z-score),[10],-0.378
same,glycan array binding signal (z-score),[11],1.14
same,glycan array binding signal (z-score),[12],2.57
same,glycan array binding signal (z-score),[13],-0.415
same,glycan array binding signal (z-score),Neu5Ac(a2-6)Gal(b1-4)Glc,-0.381
same,glycan array binding signal (z-score),[14],0.509
same,glycan array binding signal (z-score),[15],2.9
same,glycan array binding signal (z-score),[16],-0.312
same,glycan array binding signal (z-score),[17],3.41
same,glycan array binding signal (z-score),[18],-0.176
same,glycan array binding signal (z-score),[19],-0.741
same,glycan array binding signal (z-score),[20],0.562
same,glycan array binding signal (z-score),[21],0.205
same,glycan array binding signal (z-score),[22],-0.495
